Screening data from PubChem.
Peg3 prom inh – reduces Peg3 promoter-driven luciferase expression in HeLa. HeLa PEG-Prom luciferase reporter, luminescence, overnight. inhibition, % at 20 µM. 1.7% of 360,000 active. AID 588405;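 active = inhibition of at least 50% at 20 µM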
MITF TRPM1 inh – MITF TRPM1 promoter inhibition in SK-MEL-5 cells | SK-MEL-5 TRPM1 promoter luciferase, 24 h | inhibition, % at 12.5 µM | 0.83% of 330,000 active;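 active = mean inhibition across replicates of 60% or more, whatever share of single replicates reaches that level; inconclusive = some that reach 60%, reason not given; inactive = mean inhibition across replicates below 60%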
HIF-2a inh – inhibitors of HIF-2a. 0.72% of 360,000 active. inhibition, % at 18.8 µM. 786-0 RCC cells HIF-2a reporter, luciferase luminescence, overnight;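 active = inhibition of the luminescence signal of 40% or more relative to plate controls, in a single-dose primary screen at 18.75 µM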
TROY signal inh – blocks TROY-dependent signaling in reporter cells. inhibition, % at 10 µM. Q293 LMP1-TROYcd NF-kB luciferase reporter, 4 h. 0.98% of 360,000 active;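 active = compounds whose plate-normalised and pattern-corrected inhibition of the luciferase reporter signal at the single screening dose is 50% or more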
TWEAK Fn14 block – blocks TWEAK-Fn14 interaction in a reporter cell assay. inhibition, % at 10 µM. TWEAK-stimulated Fn14 reporter cells, luciferase luminescence, 8 h. 2% of 360,000 active; in the data active = inhibition above about 50%
LMP1 NFkB inh – inhibitors of Epstein-Barr LMP1-induced NF-kappaB reporter; 0.69% of 350,000 active; inhibition, % at 12.5 µM; AID 504558; LMP1-induced NF-kappaB luciferase reporter cells, luminescence; in the data active = inhibition above about 41%; inconclusive = no clear call, values can overlap the other calls;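 also: 0% = neutral control wells and 100% = reference inhibitor control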
* hit, by the source's call; ? = inconclusive; · = not tested or not shown. This is a sample that favours compounds with a hit; in the whole collection about 4% have one here.

SMILES	Peg3 prom inh	MITF TRPM1 inh	HIF-2a inh	TROY signal inh	TWEAK Fn14 block	LMP1 NFkB inh
CN(C)CCCN=Cc1c(-c2ccccc2)[nH]n(-c2nc3ccccc3s2)c1=O	15	?	19	10	62*	-14
Cc1ccc(C(=O)NC(=S)N2CCN(C)CC2)cc1Br	-2	7	-9	-9	-4	-6
Cc1cccc(N=C2NN=C(c3ccc4c(c3)OCCO4)CS2)c1	-223	-43	-190	57*	54*	-23
O=C(NC(=O)c1ccccc1O)c1ccc2c(c1)CCO2	-56	-12	-70	17	54*	36
CCN1C(=O)CSc2ccc(C(=O)NC3CCCCC3)cc21	-3	-7	-11	-20	-10	5
CC(C)n1cnc2c(Nc3cccc(F)c3)nc(NCCO)nc21	-44	-2	-74	39	30	7
Fc1ccc(-c2noc(-c3ccc4c(c3)CCO4)n2)cc1	-176	-19	-238	15	61*	-12
CCc1nnc(N/N=C/c2cc(Br)c(O)cc2O)n1N	-4	11	6	16	-1	0
O=C(NCCCN1CCOCC1)C1CCN(S(=O)(=O)c2ccccc2)CC1	3	4	-3	10	11	-2
CC(=O)Nc1ccc(S(=O)(=O)N2CCC(C(N)=O)(N3CCCCC3)CC2)cc1	-3	-12	2	-18	3	-9
O=C(O)CSc1ncnc2c1oc1ccccc12	-17	3	-2	·	30	-10
CC(C)CC1NC(=O)N(Cc2nc3ccccc3s2)C1=O (stereo not drawn)	10	-4	-19	0	72*	-7
CCSC1=C(C#N)C(c2ccc(C)o2)CC(=O)N1 (stereo not drawn)	-1	12	9	-14	-3	49*
CCCCn1c(-c2ccncc2)nc2c1c(=O)[nH]c(=O)n2CC(C)C	20	-3	7	·	76*	-4
Cc1cccc(Cn2c(C)nc3c(N)c(C)c(C)cc32)c1	8	10	8	19	1	-6
Cc1ccc(NC2=Nc3ccccc3CS2)cc1	-125	1	-113	32	74*	-32
O=C(Nc1nc2c(F)cc(F)cc2s1)c1ccc([N+](=O)[O-])o1	-61	·	-256	-42	1	-24
CC(Nc1ccc2c(c1)OCCO2)C(=O)Nc1ccc2c(c1)OCO2 (stereo not drawn)	3	-7	3	50*	59*	37
Cc1nnc(NC(=O)CCN2C(=O)C3CC=CCC3C2=O)s1 (stereo not drawn)	6	·	11	7	-2	0
COc1cc(S(=O)(=O)NC2CCCC2)ccc1F	12	-2	19	24	4	2
C=CCOc1ccc(/C=N/NC(=O)C(=O)Nc2ccccn2)cc1OC	-12	-9	-13	-26	0	2
O=C1CC(N(CCc2ccccc2)C(=S)Nc2ccccc2)C(=O)N1c1ccc(Br)cc1 (stereo not drawn)	54*	-10	-30	47	79*	5
NC(c1csc(Nc2cc(NCc3ccco3)ncn2)n1)c1ccccc1Cl (stereo not drawn)	13	·	28	11	21	·
COc1ccc(C(=O)c2[nH]c(N)c(C(=O)NCCc3c[nH]c4ccccc34)c2-c2c(F)cccc2Cl)cc1	·	·	13	23	54*	·
COc1ccc(-c2nc(CS(=O)CC(=O)NCc3ccc4c(c3)OCO4)c(C)o2)cc1OC (stereo not drawn)	-9	6	-3	-7	14	-2
SMILES	Peg3 prom inh	MITF TRPM1 inh	HIF-2a inh	TROY signal inh	TWEAK Fn14 block	LMP1 NFkB inh
Cc1c(/C(O)=C2/C(=O)C(=O)N(CCN3CCOCC3)C2c2cccs2)cnn1-c1ccccc1 (stereo not drawn)	-193	-44	-44	60*	53*	-5
CCc1nc2c(OCCC3CCCCC3)cccn2c1N(C)C(=O)c1cccs1	4	·	10	17	3	·
Cc1cc(C)c(NC(=O)CN(C)CC(=O)Nc2cccc(S(=O)(=O)N(C)c3ccccc3)c2)c(C)c1	58*	11	3	37	53*	10
Nc1nc2ccccc2n1C(=O)c1ccc(F)cc1	-40	-4	-35	24	61*	7
O=C(NCc1ccco1)C1CCN(C(=O)c2ccc(Cl)cc2)CC1	0	10	6	-12	-3	2
CC(C)C(Cl)=NOC(=O)Nc1ccc(F)cc1	55*	8	18	-8	51*	5
Nc1cc(=O)[nH]c(SCc2cccc3ccccc23)n1	26	9	11	17	-9	5
Cc1cccc(N2CCN(S(=O)(=O)c3ccc(-c4ccc(=O)[nH]n4)o3)CC2)c1C	19	24	11	18	-38	-2
COc1ccc(N(CCCN2C(=O)c3cccc4cccc(c34)C2=O)C(=O)c2cccc(OC)c2)cc1	45	14	-4	-1	17	7
Cc1ccc(NC(=O)CN(C)CC(=O)Nc2cccc(F)c2)cc1S(=O)(=O)N1CCCCCC1	59*	10	15	50*	50*	2
O=C(O)c1ccc(N=Nc2c(O)[nH]c3ccccc23)cc1	11	-3	-28	28	90*	0
CCOc1ccc(-c2nc(CSCC(=O)NCc3ccco3)c(C)o2)cc1	-21	25	6	37	65*	60*
Oc1ccc(C=NNC(=S)Nc2ccccc2)nc1	-50	·	-140	-40	20	51*
CCCC(=O)Nc1ccc(Sc2ccc([N+](=O)[O-])cc2)cc1	25	7	11	42	0	4
Cc1noc(C)c1COc1ccccc1C(=O)NCCc1ccc(F)cc1	-6	-16	6	-4	-10	2
NC(=S)NN=Cc1nccc2ccccc12	-58	38	-155	31	77*	82*
S=C(Nc1ccc(Cl)c(Cl)c1)NC1CCCCC1	-42	-31	-227	19	63*	2
O=C(N/C(=C/c1ccccc1Cl)C(=O)N1CCCCC1)c1ccco1	12	3	12	18	-8	-2
COc1ccc(S(=O)(=O)NCC(c2cccnc2)N2CCN(c3ccccc3)CC2)cc1C (stereo not drawn)	4	6	-13	-14	29	7
CN=C(NC1CCCCC1)c1ccc(Cl)cc1	5	-2	8	13	5	-5
COC(=O)C(=O)C1CCc2c(Cl)cc(OC)c(OC)c2C1=O (stereo not drawn)	17	10	0	3	8	87*
CCOC(=O)C1=C(Cn2cnc3ccccc32)NC(=O)NC1c1cc(C)ccc1C (stereo not drawn)	30	13	12	52*	11	0
N#Cc1c(-c2ccccc2)cc(-c2ccccc2)nc1SCCC(=O)O	37	-9	18	4	-7	1
COc1ccc(S(=O)(=O)Nc2cc(SCC(=O)O)c(O)c3ccccc23)cc1	10	68*	-2	51*	93*	-9
CCOc1ccc(/C=C2\SC(=O)N(CCNC(=O)C3COc4ccccc4O3)C2=O)cc1OC (stereo not drawn)	13	-14	-36	51*	40	4
